Source: PubChem BioAssay
This is a sample that favours compounds with a hit; in the whole collection about 1.6% have one here.
STAT3 inh: inhibitors of IL-6 induced STAT3 signaling; hit rate 0.89% among 190,000; U3A cells, IL-6 STAT3-luciferase reporter, luminescence; host cell line lacks STAT1; inhibition, % at 5.5 µM;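 active means inhibition above the mean inhibition across all screened compounds plus 3 SD, cut at about 44% in these data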
Platelet DG rel: modulates dense granule release in human platelets | human platelet-rich plasma, SFLLRN dense granule ATP release, luminescence | inhibition, %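 (compounds screened at 7.5 µM in platelet-rich plasma)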 | hit rate 0.22% among 300,000;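 active means mean replicate score, as percent of positive control, at or above 50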
TRAIL sens C8: caspase-8 TRAIL sensitization; NB7+C8 cells + TRAIL, ATPlite viability luminescence; inhibition (viability loss, TRAIL sensitization), % at 10 µM; hit rate 1% among 360,000; AID 624354;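 active means compounds causing at least 50% loss of cell viability in the single-dose screen, relative to plate controls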
PPC-1+TRAIL kill: PPC-1 cancer cell killing with TRAIL present. cell killing (% activity), % at 4 µM or 5 µM. hit rate 0.41% among 220,000. PPC-1 cells + TRAIL, ATPLite viability luminescence;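 active means cell killing above 50% in the first pass at 4 µM, then a duplicate retest at 5 µM averaging 50% or more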
STAT1 blocker: inhibitors of IFN-gamma induced STAT1 signaling. NIH 3T3 STAT1-luciferase reporter, luminescence. inhibition, % at 5.5 µM. hit rate 0.35% among 200,000. AID 920;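 active means inhibition above a set limit, the mean inhibition across all tested compounds plus 3 SD, cut at about 34% in these data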
Hits are given with their value; i = inactive; nt = no result given.

SMILES	STAT3 inh	Platelet DG rel	TRAIL sens C8	PPC-1+TRAIL kill	STAT1 blocker
COc1ccc(C(N)c2csc(Nc3ccc(C(=O)NCCCO)cn3)n2)cc1 (centres undefined)	nt	nt	i	nt	nt
CCOC(=O)N1CCN(Cc2cc(=O)oc3cc4c(cc23)CCC4)CC1	i	78	i	i	i
Cc1ccc(C)c(C(=O)CN2C(=O)c3ccccc3S2(=O)=O)c1	i	i	i	i	i
O=C(O)c1cc(/C=C/c2ccc(N3CCOCC3)c([N+](=O)[O-])c2)nc2ccccc12	nt	i	64.2	i	nt
Cc1cccc(C)c1-n1nnnc1C1c2ccccc2C(=O)N1CCCN1CCOCC1 (centres undefined)	nt	nt	i	nt	nt
O=C(O)CSc1cc(NS(=O)(=O)c2ccc(Br)cc2)c2ccccc2c1O	nt	i	48	nt	nt
CCOC(=O)c1cc2cc([N+](=O)[O-])ccc2oc1=O	nt	59	i	i	nt
CCOC(=O)[C@]12CCCC=C1N(Cc1ccc(Cl)cc1Cl)C(=O)[C@H](CC(=O)N1CCN(C(=O)c3ccco3)CC1)C2	nt	nt	i	nt	nt
COC(=O)[C@@]12C[C@@H](CC(=O)N3CCC(c4ccccc4)CC3)C(=O)N(CCc3ccc(OC)c(OC)c3)C1=CCC(C)(C)C2	nt	nt	i	nt	nt
c1ccc(-c2nc3ccccc3o2)nc1	i	i	i	i	i
Cc1cc(Br)ccc1NC(=O)CN(C)C(=O)c1cccc(S(=O)(=O)N2CCN(C)CC2)c1	nt	nt	i	nt	nt
COc1ccc(C(=O)CN2C(=O)c3ccccc3S2(=O)=O)cc1	nt	i	65	i	nt
O=C(Nc1ccccc1-c1ccccc1)c1ccc(Cl)c([N+](=O)[O-])c1	i	i	i	94	i
CCCc1nnc(SCC(=O)Nc2ccc(NC(C)=O)cc2)n1-n1cccc1	nt	i	i	nt	nt
Cc1ccc(-c2noc(-c3cccs3)n2)cc1	i	i	i	i	i
CCc1ccc(C(=O)Nc2cc(C)ccc2F)s1	i	i	53	i	i
Cc1cc2nc(-c3ccc(SCC(=O)N4CCc5ccccc54)nc3)[nH]c2cc1C	i	i	81	i	i
COc1ccc(C(=O)CN2C(=O)c3ccccc3S2(=O)=O)cc1Br	nt	i	i	nt	nt
CCOC(=O)c1sc(N=NC2=C(O)CC(C)(C)CC2=O)c(C(=O)OCC)c1C	i	60	i	i	i
CC(C)NC(=O)Nc1ccc2c(c1)C(=O)N([C@@H](C)CO)C[C@H](C)[C@H](CN(C)S(=O)(=O)c1ccccc1)OCCCC[C@H](C)O2	nt	nt	i	nt	nt
O=C(COc1ccc(/C=N/NC(=O)c2cc3ccccc3o2)cc1Cl)Nc1ccccc1	i	i	93	i	i
COc1ccc(/C=N/Nc2nccnc2Cl)cc1	i	82	i	i	i
CCOC(=O)[C@]12CCCC=C1N(CCC1=CCCCC1)C(=O)[C@H](CC(=O)NCC1CCCCC1)C2	nt	nt	i	nt	nt
CC(C)CCNC(=O)C1(C)CCN1Cc1ccc2ccccc2c1 (centres undefined)	nt	nt	i	nt	nt
Cc1c(C(=O)NCc2ccc3c(c2)OCCO3)sc(=O)n1Cc1ccc(C(=O)N(C)C)cc1	nt	nt	i	nt	nt
SMILES	STAT3 inh	Platelet DG rel	TRAIL sens C8	PPC-1+TRAIL kill	STAT1 blocker
CS(=O)(=O)Nc1cccc(NC(=O)C2Cc3c(-c4ccco4)ccnc3O2)c1 (centres undefined)	nt	nt	53	nt	nt
COc1ccc2cc3c(N)nn(C(=O)Cc4ccc(Cl)cc4)c3nc2c1	i	i	i	i	i
O=C(O)c1ccc(NC2=C(Cl)C(=O)c3ccccc3C2=O)cc1	nt	i	i	i	nt
Cc1cc2nc(-c3ccc(SCC(=O)NC(C)C)nc3)[nH]c2cc1C	i	i	nt	i	i
O=C(NCCc1ccccc1F)c1ccc2c(c1)OCCO2	nt	i	92	nt	nt
Cc1csc(NC(=O)/C=C/c2ccc3c(c2)OCO3)n1	88	i	71	57	44
O=C(Nc1cccc(F)c1)C1CCN(C(=O)Cc2ccccc2)CC1	i	51	i	i	i
Cc1ccc(S(=O)(=O)N2CC3(O)CN(C(=O)OC(C)C)N(C(=O)OC(C)C)CC3(OC(=O)NC3CCCC3)C2)cc1 (centres undefined)	nt	nt	i	nt	nt
Cc1cccc(NC(=O)CCCNC(=O)c2ccc(Cl)cc2)n1	nt	54	i	nt	nt
CCOC(=O)c1cccc(NC(=O)/C=C/c2ccc([N+](=O)[O-])cc2)c1	i	i	76	i	i
O=C(NCc1ccccc1F)c1ccc2c(c1)OCO2	i	i	i	i	i
C/C(=N\Nc1nc2ccccc2[nH]1)c1ccc2c(c1)OCCO2	i	i	i	i	i
Cc1cc(NC(=O)c2ccccc2-c2ccccc2C(=O)O)no1	i	i	i	50.3	i
Cc1ccc(S(=O)(=O)N2CCCCC2)cc1NC(=O)COC(=O)c1cccc(O)c1	nt	nt	i	nt	nt
